Experiment [1] relates to Human papillomavirus type 1a protein E7 (residues 44-93). In words: small molecules binding HPV E7 44-93 – biochemical, small-molecule microarray, residues 44-93, 635 nm fluorescence, primary screen (AID 1108).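 Further: E7 fragment applied at 1 µg/mL in TBST for 1 h at 4 C; score combines spot fluorescence with its signal to noise ratio.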 The conditions noted are these: fluorescence 635 nm, higher = more signal.
Experiment [2] is described as follows: hepatitis C replication reporter changes, two-sided – Huh7 cells, luciferase reporter, HCV replication inhibitor project, primary screen (AID 1109).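 Further: huh7 hepatoma cells harbouring a luciferase neomycin HCV replicon reporter; luciferase luminescence as measure of HCV replicon replication; test concentration not given here.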 The conditions noted are these: Huh7 HCV replicon luciferase reporter, 48 h; higher = more signal.
Experiment [3] concerns the target Left-right determination factor 2 (Homo sapiens) (UniProt O00292). Put plainly: small molecules binding LEFTY2 protein – biochemical, small-molecule microarray, 635 nm fluorescence scan, primary screen (AID 1110). The conditions noted are these: higher = more signal.
The target of experiment [4] is Calmodulin-1 (Homo sapiens) (UniProt P0DP23). Put plainly: small molecules binding calmodulin-1 with EGTA – biochemical, small-molecule microarray, Cy5-labelled CALM1, profiling panel (AID 1111).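 Further: labelled calmodulin applied in Tris saline Tween buffer holding calcium plus EGTA and DTT.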 The conditions noted are these: Cy5-CALM1 binding fluorescence, higher = more signal.
Experiment [5] shares this target. In words: small molecules binding Ca-loaded calmodulin-1 – biochemical, small-molecule microarray, Cy5-labelled CALM1, plus calcium, artefact control for SMM control-protein annotation, profiling panel (AID 1112).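 Further: score merges spot fluorescence with signal to noise from triplicate slides.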 The conditions noted are these: Cy5-CALM1 binding fluorescence, higher = more signal.
Experiment [6] can be described thus: probe aWnt5a binding to arrayed compounds – biochemical, biotinylated probe, 635/667 nm fluorescence, primary screen (AID 1113).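 Further: score merges 667 nm fluorescence intensity with signal-to-noise per printed feature.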 The conditions noted are these: small-molecule microarray, higher = more signal.
Experiment [7] is described as follows: probe aShh binding to arrayed compounds – biochemical, biotinylated probe, 635/667 nm fluorescence, primary screen (AID 1114).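 Further: probe is biotin-labelled aShh protein from a stem cell growth factor screen; measures binding of labelled protein to compounds printed on the slide; score merges feature fluorescence at 667 nm with signal-to-noise.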 The conditions noted are these: small-molecule microarray, higher = more signal.
Experiment [8] can be described thus: probe aNog binding to arrayed compounds – biochemical, biotinylated probe, 635/667 nm fluorescence, primary screen (AID 1115).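 Further: probe is biotinylated aNog protein used at 0.15 µg/mL for 1 h at 4 C; z-score combines 667 nm fluorescence of each spot with its signal to noise.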 The conditions noted are these: small-molecule microarray, higher = more signal.
In experiment [9] the target is Torsin-1A-interacting protein 1 (Homo sapiens) (UniProt Q5JTV8). Put plainly: compound microarray binding of lysate hLAP1 – cell lysate, small-molecule microarray, COS7 lysate, 635/667 nm fluorescence, primary screen (AID 1116). The conditions noted are these: 635 nm fluorescence, higher = more signal.
For experiment [10], the target named is Alpha-bungarotoxin (Bungarus multicinctus) (UniProt P60615). Put plainly: compounds binding labelled alpha-BTX control protein – biochemical, small-molecule microarray, Alexa647 label, 635/667 nm fluorescence, artefact control for SMM control protein annotation, profiling panel (AID 1117). The conditions noted are these: alpha-BTX-A647 binding fluorescence, higher = more signal.

The next experiment deals with Albumin (Bos taurus) (UniProt P02769). In words: compounds binding labelled BSA control protein – biochemical, small-molecule microarray, Alexa647 label, 635/667 nm fluorescence, artefact control for SMM control protein annotation, profiling panel (AID 1118).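 Further: score merges 667 nm emission intensity and signal-to-noise per printed compound spot.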 The conditions noted are these: BSA-A647 binding, fluorescence 635 nm, higher = more signal.
Experiment [11] in a line: probe aXIP binding to arrayed compounds – biochemical, NeuroSMM set, 635/667 nm fluorescence, primary screen (AID 1119).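 Further: probe is the protein aXip251-270 applied at 1 µg/mL to compound-printed slides; binding of probe to printed compounds measured as 667 nm fluorescence plus signal to noise.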 The conditions noted are these: small-molecule microarray, higher = more signal, called active from +8 up or from −8 down.
Experiment [12] in a line: probe aNOTCH3 binding on compound microarray – biochemical, small-molecule microarray, 635/667 nm fluorescence, primary screen (AID 1120).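 Further: probe is a biotin-tagged antibody raised against NOTCH3 rather than NOTCH3 protein; score merges spot fluorescence near 667 nm with spot signal to noise.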 The conditions noted are these: higher = more signal.
A short description of experiment [13]: probe aNOTCH2 binding on compound microarray – biochemical, small-molecule microarray, 635/667 nm fluorescence, primary screen (AID 1121).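 Further: score merges feature fluorescence read at 667 nm with its signal to noise.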 The conditions noted are these: higher = more signal.
Experiment [14] has as its target Carbonic anhydrase 2 (Homo sapiens) (UniProt P00918). In words: compounds binding carbonic anhydrase 2 – biochemical, small-molecule microarray, Alexa647-labelled CAII, profiling panel (AID 1122). The conditions noted are these: CAII-A647 binding fluorescence, higher = more signal.
Experiment [15] is described as follows: COS7 lysate on small-molecule microarray, probe aHis, 635 nm (AID 1123).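 Further: z-score combines 667nm fluorescence intensity with signal-to-noise per printed compound spot.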 The conditions noted are these: COS7 cell lysate, fluorescence, higher = more signal.
The nature of experiment [16]: probe aLAP1 signal on lysate-treated microarray – cell lysate, small-molecule microarray, COS7 lysate, primary screen (AID 1124).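 Further: lysate comes from COS7 cells expressing LAP1 and is applied at 0.3 µg/mL; score merges spot fluorescence near 667 nm with signal-to-noise over triplicate slides.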 The conditions noted are these: probe aLAP1, fluorescence, higher = more signal.
In a further experiment the test system is Sam68 (KHDRBS1). In words: compounds binding KHDRBS1 protein – biochemical, small-molecule microarray, 635 nm fluorescence, primary screen (AID 1125).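 Further: score merges 667 nm channel intensity with signal to noise over triplicate slides.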 The conditions noted are these: higher = more signal.
For experiment [17], the system named is Chordin-like protein 2 (CHRDL2). In words: compounds binding chordin-like 2 – biochemical, small-molecule microarray, 635 nm fluorescence, primary screen (AID 1126).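 Further: printed compound slides probed with Chrdl2 protein at 4 µg/mL for 1 h at 4 C; score merges 667 nm emission intensity with signal to noise over three replicate slides.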 The conditions noted are these: fluorescence 635 nm, higher = more signal.
Experiment [18] addresses Concanavalin-A (Canavalia ensiformis) (UniProt P02866). In words: compounds binding concanavalin A lectin – biochemical, small-molecule microarray, Alexa647 label, 635 nm, artefact control for SMM control protein annotation, primary screen (AID 1127).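 Further: z combines 667 nm emission intensity with signal-to-noise across three replicate slides.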 The conditions noted are these: ConA-A647 binding fluorescence, higher = more signal.

Each structure is given as a SMILES string. The source made the active and inactive calls.

Sequence of Alpha-bungarotoxin (Bungarus multicinctus) (P60615 whole entry, looked up): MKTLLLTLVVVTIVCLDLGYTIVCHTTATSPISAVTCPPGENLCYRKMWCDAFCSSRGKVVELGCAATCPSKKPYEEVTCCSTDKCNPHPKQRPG
Sequence of Left-right determination factor 2 (Homo sapiens) (O00292 whole entry, looked up): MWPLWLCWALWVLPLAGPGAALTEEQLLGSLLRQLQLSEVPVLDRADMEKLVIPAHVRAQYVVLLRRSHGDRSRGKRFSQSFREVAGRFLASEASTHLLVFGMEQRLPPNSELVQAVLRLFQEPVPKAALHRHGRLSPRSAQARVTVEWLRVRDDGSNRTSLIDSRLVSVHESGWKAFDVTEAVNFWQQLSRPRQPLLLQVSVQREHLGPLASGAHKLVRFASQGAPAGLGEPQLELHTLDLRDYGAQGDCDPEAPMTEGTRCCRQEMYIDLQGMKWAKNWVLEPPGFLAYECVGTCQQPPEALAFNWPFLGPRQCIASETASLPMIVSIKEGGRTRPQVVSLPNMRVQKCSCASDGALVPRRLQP
Sequence of Albumin (Bos taurus) (P02769 whole entry, looked up): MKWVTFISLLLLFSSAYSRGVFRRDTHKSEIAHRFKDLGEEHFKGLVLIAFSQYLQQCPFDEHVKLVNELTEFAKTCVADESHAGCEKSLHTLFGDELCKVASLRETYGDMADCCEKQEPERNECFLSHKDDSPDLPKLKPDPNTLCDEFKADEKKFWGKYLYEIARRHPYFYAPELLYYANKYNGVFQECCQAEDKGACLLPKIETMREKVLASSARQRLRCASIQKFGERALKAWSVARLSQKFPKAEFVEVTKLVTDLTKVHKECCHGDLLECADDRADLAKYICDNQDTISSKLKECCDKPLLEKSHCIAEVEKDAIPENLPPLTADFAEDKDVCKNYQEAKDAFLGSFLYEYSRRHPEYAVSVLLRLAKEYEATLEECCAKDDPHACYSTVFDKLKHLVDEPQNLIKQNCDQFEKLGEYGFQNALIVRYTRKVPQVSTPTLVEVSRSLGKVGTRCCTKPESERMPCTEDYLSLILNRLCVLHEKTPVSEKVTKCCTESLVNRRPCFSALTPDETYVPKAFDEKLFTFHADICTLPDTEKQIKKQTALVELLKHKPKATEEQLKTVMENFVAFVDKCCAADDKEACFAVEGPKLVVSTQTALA
Sequence of Torsin-1A-interacting protein 1 (Homo sapiens) (Q5JTV8 whole entry, looked up): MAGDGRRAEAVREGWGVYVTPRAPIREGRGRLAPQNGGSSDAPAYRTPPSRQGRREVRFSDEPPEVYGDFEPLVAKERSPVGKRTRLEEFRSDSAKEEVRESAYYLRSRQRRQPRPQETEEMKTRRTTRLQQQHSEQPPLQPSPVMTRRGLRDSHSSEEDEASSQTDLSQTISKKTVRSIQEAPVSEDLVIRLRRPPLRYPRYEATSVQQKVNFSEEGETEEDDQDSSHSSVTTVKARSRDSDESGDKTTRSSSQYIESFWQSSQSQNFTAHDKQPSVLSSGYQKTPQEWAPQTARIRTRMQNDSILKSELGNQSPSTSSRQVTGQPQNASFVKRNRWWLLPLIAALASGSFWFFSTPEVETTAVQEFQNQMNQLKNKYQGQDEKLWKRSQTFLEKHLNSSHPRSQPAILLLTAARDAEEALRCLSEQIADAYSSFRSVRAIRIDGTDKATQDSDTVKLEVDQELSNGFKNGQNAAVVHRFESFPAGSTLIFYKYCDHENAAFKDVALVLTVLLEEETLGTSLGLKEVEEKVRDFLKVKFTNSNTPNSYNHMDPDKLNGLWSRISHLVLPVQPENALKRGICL
Sequence of Concanavalin-A (Canavalia ensiformis) (P02866 whole entry, looked up): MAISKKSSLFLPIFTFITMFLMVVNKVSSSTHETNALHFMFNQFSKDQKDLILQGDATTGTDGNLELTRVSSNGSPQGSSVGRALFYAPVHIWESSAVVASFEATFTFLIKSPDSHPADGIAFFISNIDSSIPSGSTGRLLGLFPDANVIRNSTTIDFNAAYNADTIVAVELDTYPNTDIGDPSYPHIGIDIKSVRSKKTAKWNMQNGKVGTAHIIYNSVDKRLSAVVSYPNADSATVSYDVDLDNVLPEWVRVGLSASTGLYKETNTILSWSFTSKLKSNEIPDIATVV

For the compound `CN(C)C(=O)[C@@]1(Cc2ccccc2)N=C(c2ccc(OCCCO)cc2)O[C@H]1c1ccccc1N=[N+]=[N-]`, the composite z-score was 1.42 in experiment [1]; -0.0506 in experiment [3]; 1.09 in experiment [4]; 0.0779 in experiment [5]; 0.178 in experiment [6]; -0.0146 in experiment [7]. Moreover, the composite z-score in experiment [8] was -0.482; in experiment [9] it was 0.491; in [10], 0.567; in the experiment with Albumin (Bos taurus) it was 0.952; in experiment [12], 0.516; in [13], -0.0422. Also, the composite z-score was found to be 0.765 in experiment [14]; 2.88 in experiment [15]; 0.935 in experiment [16]; 1.29 in the experiment with Sam68 (KHDRBS1); 0.152 in experiment [17]; 1.13 in [18]. In experiment [2], this compound had a z-score of -2.79. Besides, the composite Z-score in experiment [11] is -0.0707 (inactive).

With `COc1cc2c(cc1OC)CN(C(=O)[C@@H]1[C@H]3C(=O)O[C@H](c4ccccc4)[C@H](c4ccccc4)N3[C@H](c3ccc(O)cc3)[C@@]13C(=O)Nc1ccc(C#CC4(O)CCCCCC4)cc13)CC2`, the composite z-score in experiment [1] is 1.21; in experiment [3] it was 1.39; in [4], 0.965; in experiment [5], -0.0394; in experiment [6], -0.195; in experiment [7], -0.0005. Also, the composite z-score was 2.1 in [8]; 0.344 in experiment [9]; 1.66 in experiment [10]; -0.0111 in the experiment with Albumin (Bos taurus); -0.191 in experiment [12]; 0.0834 in [13]. For the same compound, the composite z-score in experiment [14] worked out at 0.551; in experiment [15], 2.01; in [16], 0.548; in the experiment on Sam68 (KHDRBS1), 1.29; in experiment [17] it was 1.03; in experiment [18], 1.16. Also, the z-score in experiment [2] is -1.1. Moreover, in [11], the composite Z-score was 0.841 (inactive).

Take `CCCCN1CC=CC23O[C@@H]4/C=C\CCC(C)OC(=O)C4[C@H]2C(=O)N(CCCCCO)[C@@H]3C1=O` (stereo not given in full): the composite z-score in experiment [1] was 0.15; in [3] it was -1.39; in experiment [4], -0.78; in [5] it was 0.0481; in experiment [6] it was -0.191; in experiment [7], -0.214. Further, the composite z-score in experiment [8] is -0.21; in experiment [9], 1.27; in [10] it was -1.14; with Albumin (Bos taurus), -1.05; in [12] it was -0.422; in experiment [13] it was -0.126. Also, the composite z-score is 0.867 in [14]; -0.427 in [15]; 1.34 in experiment [16]; -0.287 in the experiment on Sam68 (KHDRBS1); -1.4 in [17]; -1.09 in [18]. The compound also displayed a z-score in [2] of -0.275. Also, the composite Z-score in experiment [11] was 0.114 (inactive).

`CC(C)(C)OC(=O)CC[C@]1(C(=O)O)N=C(c2ccc(OCCCO)cc2)O[C@H]1c1ccccc1N=[N+]=[N-]`: the composite z-score in [1] was 0.148; in [3], 0.101; in experiment [4] it was 1.84; in experiment [5], 0.465; in experiment [6], 0.38; in experiment [7], 0.699. For the same compound, the composite z-score in [8] was 2.34; in experiment [9] it was 1.41; in experiment [10], 1.42; with Albumin (Bos taurus) it was 0.82; in experiment [12] it was 0.786; in experiment [13], 0.473. The composite z-score was 0.838 in experiment [14]; 2.95 in [15]; 0.781 in experiment [16]; 0.889 with Sam68 (KHDRBS1); 0.0588 in experiment [17]; 0.663 in [18]. The compound further came in with a z-score in experiment [2] of 2.27. The composite Z-score in experiment [11] was 0.653 (inactive).

`COCCOC(=O)N1C(=O)[C@@]2(c3cc(C#CC4=CCCCC4)ccc31)[C@H](c1ccc(O)cc1)N1[C@H](c3ccccc3)[C@H](c3ccccc3)OC(=O)[C@H]1[C@@H]2C(N)=O`: the composite z-score in [1] was 1.19; in experiment [3], 0.63; in experiment [4], 0.624; in experiment [5] it was 0.0442; in experiment [6], -0.0165; in experiment [7], 0.157. The composite z-score is -0.564 in experiment [8]; 0.745 in experiment [9]; 1.04 in experiment [10]; -0.353 with Albumin (Bos taurus); 0.092 in experiment [12]; -0.253 in experiment [13]. For the same compound, the composite z-score in experiment [14] is 0.331; in experiment [15] it was 1.16; in experiment [16] it was 0.45; with Sam68 (KHDRBS1), 1.01; in [17], 0.71; in experiment [18], 1.06. The same compound had a z-score in experiment [2] of -0.696. Further, the composite Z-score in experiment [11] was 0.544 (inactive).
